Measured values from PubChem BioAssay (NCATS).
Records with an inconclusive call do not appear. Activity calls are given as the source filed them. Calls come from the whole dose curve; as a rule, active = well fitted curve in the direction sought with a large enough effect; inconclusive = small, poorly fitted or top-dose-only effect, or another doubt; inactive = no such curve, though single readings can be large; an effect the other way counts as inactive or inconclusive.

Columns and labels:
[1] = Cellular Toxicity (caspase-3) N2a (AID 665); settings: N2a cells, luminescence, normalized: DMSO 0%, 10 µM staurosporine 100%; at 92.2 µM (top of the series);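 note: compound exposure lasted 16 h at 37 °C before readout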
How it was run: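 Mouse N2a neuroblastoma cells (1500/well) were treated with compounds for 16 h at 37 °C, then caspase-3/7 activity was read by Caspase-Glo luminescence after 1 h at room temperature. Data were normalized to DMSO and 10 uM staurosporine; AC50 from Hill fits.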

[2] = Cellular Toxicity (caspase-3) NIH 3T3 (AID 666);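 note: caspase signal read after 16 h compound exposure; 0% = DMSO basal and 100% = 100 µM tamoxifen stimulation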
How it was run: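 Mouse NIH 3T3 fibroblasts (1000 cells/well) were treated with compound for 16 hr at 37°C in complete medium; caspase-3/7 activity was read by Caspase-Glo luminescence. Normalized to DMSO and 100 uM tamoxifen; AC50 from Hill fits.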

[3] = biological target: Cytochrome P450 3A4 (Homo sapiens) (UniProt P08684); experiment: qHTS Assay for Inhibitors and Substrates of Cytochrome P450 3A4 (AID 884); note: % is set by controls: 0 for no effect and ±100 for the full control effect; nearly all actives have a fitted effect of over 50% in size
Sequence of Cytochrome P450 3A4 (Homo sapiens) (P08684 whole entry, looked up): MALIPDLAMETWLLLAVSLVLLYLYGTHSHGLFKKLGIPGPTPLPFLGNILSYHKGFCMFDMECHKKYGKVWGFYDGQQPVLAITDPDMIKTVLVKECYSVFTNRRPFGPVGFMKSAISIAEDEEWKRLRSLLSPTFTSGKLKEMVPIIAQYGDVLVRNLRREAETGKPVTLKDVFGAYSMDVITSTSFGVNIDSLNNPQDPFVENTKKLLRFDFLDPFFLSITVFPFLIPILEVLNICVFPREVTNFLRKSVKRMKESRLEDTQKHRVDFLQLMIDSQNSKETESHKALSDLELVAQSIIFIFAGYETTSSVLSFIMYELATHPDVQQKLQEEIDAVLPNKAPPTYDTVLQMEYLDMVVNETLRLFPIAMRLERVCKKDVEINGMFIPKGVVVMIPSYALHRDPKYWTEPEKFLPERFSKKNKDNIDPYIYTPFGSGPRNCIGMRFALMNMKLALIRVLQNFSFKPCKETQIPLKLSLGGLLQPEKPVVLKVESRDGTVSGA
How it was run: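 20 nM human CYP3A4 with 25 uM Luciferin-PPXE (at KM) in 200 mM KPO4, preincubated 10 min with compound; NADPH regeneration started a 60 min RT reaction. Luciferin detected by luminescence, normalized to 57 uM ketoconazole as full inhibition.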

[4] = Cell Viability - LYMP2-001 (AID 921);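 note: 0% = DMSO only and full inhibition = tetraoctylammonium bromide control wells; nearly all actives have a fitted effect of over 70% in size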
How it was run: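 Steps: seed 2500 lymphoblastoid cells/well; 5 hr, 37 C; add compound; 24 hr, 37 C; CellTiter-Glo reagent, 30 min room temperature; read luminescence. Concentration-response modeled by Hill equation for AC50.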

[5] = MultiTox-Fluor Cytotoxicity Assay - LYMP1-001 - Dead Cells (AID 946);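 note: 0% = DMSO and 100% = tetraoctylammonium bromide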
How it was run: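 AC50 from Hill fit of concentration-response; data normalized to DMSO (basal) and 15 uM tetraoctylammonium bromide (100%). LYMP1-001 lymphoblastoid cells, 2500/well, 16 hr compound at 37 C; dead-cell protease fluorescence, Ex/Em 485/520.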

[6] = MultiTox-Fluor Cytotoxicity Assay - LYMP1-001 - Live Cells (AID 947);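 note: 0% = DMSO only and full inhibition = tetraoctylammonium bromide control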
[7] = Cell Viability - LYMP1-002 - Assay at 16 hr (AID 948);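 note: 0% = DMSO alone and full effect = 92 µM tetraoctylammonium bromide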
How it was run: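 Seed 2500 LYMP1-002 cells per well in complete medium and hold 5 hr at 37 C. Add compound across a concentration series and incubate 16 hr at 37 C. Add CellTiter-Glo, wait 30 min at room temperature, read luminescence.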

[8] = MultiTox-Fluor Cytotoxicity Assay - LYMP1-002 - Live Cells (AID 955); note: % is set by controls: 0 for no effect and ±100 for the full control effect
How it was run: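 Human lymphoblastoid LYMP1-002 cells, 2500/well in complete medium, rested 5 hr at 37 C, then exposed to compounds for 16 hr at 37 C. Live-cell protease cleavage of GF-AFC read by fluorescence (Ex/Em 405/510) after 60 min at room temperature; AC50 from Hill fits.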

[9] = MultiTox-Fluor Cytotoxicity Assay - LYMP1-002 - Dead Cells (AID 960);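 note: 0% = DMSO and 100% = tetraoctylammonium bromide; nearly all actives have a fitted effect of over 60% in size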
How it was run: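 Human lymphoblastoid cells (LYMP1-002), 2500/well in complete medium, were exposed to compounds for 16 hr at 37 C. Dead-cell protease activity was read as bis-AAF-R110 fluorescence (Ex/Em 485/520), normalized to DMSO and 15 uM tetraoctylammonium bromide; AC50 from Hill fits.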

[10] = MultiTox-Fluor Cytotoxicity Assay - LYMP1-003 - Dead Cells (AID 961);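 note: 0% = DMSO and 100% = tetraoctylammonium bromide; nearly all actives have a fitted effect of over 70% in size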
How it was run: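 Human lymphoblastoid LYMP1-003 cells (2500/well) were treated with compounds for 16 hr at 37 C in complete medium. Dead-cell protease release was read by bis-AAF-R110 fluorescence (Ex/Em 485/520). AC50 came from Hill fits, normalized to DMSO and 15 uM tetraoctylammonium bromide.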

[11] = MultiTox-Fluor Cytotoxicity Assay - LYMP1-003 - Live Cells (AID 962);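 note: 0% = DMSO only and full loss = 92 µM tetraoctylammonium bromide; cytotoxic hits lower the live-cell protease signal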
How it was run: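 LYMP1-003 human lymphoblastoid cells (2500/well) in complete medium were preincubated 5 hr at 37 C, then exposed to compounds for 16 hr at 37 C. Live-cell protease cleavage of GF-AFC read by fluorescence (Ex/Em 405/510); AC50 from Hill fits.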

[12] = Cell Viability - LYMP1-003 - Assay at 40 hr (AID 964); note: % is set by controls: 0 for no effect and ±100 for the full control effect; nearly all actives have a fitted effect of over 60% in size
How it was run: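 Human lymphoblastoid LYMP1-003 cells, 2500/well in complete medium, rested 5 hr at 37 C, then exposed to compounds for 40 hr at 37 C. Viability read as intracellular ATP by CellTiter-Glo luminescence; AC50 from Hill fits of concentration-response data.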

[13] = Cell Viability - LYMP2-003 (AID 965);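 note: cells exposed to compounds for 24 h before reading; 0% = DMSO only and full effect = 92 µM tetraoctylammonium bromide; nearly all actives have a fitted effect of over 50% in size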
How it was run: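 Seed 2500 lymphoblastoid cells/well; incubate 5 hr, 37 C; add compounds; incubate 24 hr, 37 C; add CellTiter-Glo, 30 min RT; read luminescence. AC50 from Hill fit.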

[14] = Cell Viability - LYMP2-004 (AID 966);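 note: plate controls were DMSO only for no effect and tetraoctylammonium bromide control for full effect; nearly all actives have a fitted effect of over 65% in size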
How it was run: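 Human lymphoblastoid cells (2500/well) in complete medium were treated with compounds for 24 hr at 37 C, then intracellular ATP was measured by CellTiter-Glo luminescence. AC50 values came from Hill-equation fits of concentration-response data.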

[15] = Cell Viability - LYMP2-005 (AID 967);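 note: plate controls were DMSO only for no effect and 92 µM tetraoctylammonium bromide control for full effect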
How it was run: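 Acute cytotoxicity is scored as a concentration-dependent drop in intracellular ATP in human lymphoblastoid LYMP2-005 cells after 24 h compound treatment. ATP is quantified by luciferase luminescence, and AC50 is derived by Hill-equation modelling.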

[16] = Cell Viability - LYMP2-009 (AID 968);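 note: 0% = DMSO alone and the full-kill end = tetraoctylammonium bromide at 92 µM; nearly all actives have a fitted effect of over 55% in size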
[17] = Cell Viability - LYMP2-011 (AID 969);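 note: 0% = DMSO only and full inhibition = 92 µM tetraoctylammonium bromide; nearly all actives have a fitted effect of over 60% in size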
How it was run: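 Human lymphoblastoid cells (2500/well) were plated in complete medium, preincubated 5 hr at 37 C, then exposed to compounds for 24 hr at 37 C. Intracellular ATP was read by CellTiter-Glo luminescence, and AC50 came from Hill-equation concentration-response fits.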

[18] = Cell Viability - LYMP2-013 (AID 970);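 note: 0% = DMSO only and full inhibition = tetraoctylammonium bromide control; nearly all actives have a fitted effect of over 55% in size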
How it was run: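 Human lymphoblastoid cells, 2500/well, were preincubated 5 hr at 37 C, then treated with compounds for 24 hr at 37 C in complete medium. Intracellular ATP was read by CellTiter-Glo luminescence; AC50 from Hill-equation fits of concentration-response data.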

[19] = Cell Viability - LYMP2-015 (AID 971);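 note: 0% = DMSO only and full effect = 92 µM tetraoctylammonium bromide; nearly all actives have a fitted effect of over 55% in size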
How it was run: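 Human lymphoblastoid cells (2500/well) in complete medium were preincubated 5 hr at 37 C, then compound-treated 24 hr at 37 C. Intracellular ATP was read by CellTiter-Glo luminescence after 30 min at room temperature; AC50 came from Hill-equation concentration-response fits.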

[20] = Cell Viability - LYMP2-017 (AID 972); note: % is set by controls: 0 for no effect and ±100 for the full control effect; nearly all actives have a fitted effect of over 55% in size
How it was run: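 Human lymphoblastoid cells (2500/well) were seeded in complete medium, held 5 hr at 37 C, then exposed to compounds for 24 hr at 37 C. Intracellular ATP was read by CellTiter-Glo luminescence after 30 min at room temperature, with AC50 values from Hill-equation fits.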

[21] = Cell Viability - LYMP2-019 (AID 973)
How it was run: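 Human lymphoblastoid cells were seeded at 2500 cells/well, preincubated 5 hr at 37 C, then exposed to compounds for 24 hr at 37 C in complete medium. Intracellular ATP was measured by CellTiter-Glo luminescence; AC50 from Hill fits.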

[22] = Cell Viability - LYMP2-021 (AID 974)
How it was run: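 Human lymphoblastoid cells (2500/well) were preincubated 5 hr at 37 C, then exposed to compounds for 24 hr at 37 C in complete medium. Intracellular ATP was read by CellTiter-Glo luminescence; AC50 came from Hill-equation fits of concentration-response data.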

Nc1ccc(Br)cc1
inactive: caspase-3 activation [1] 0.277% | outcome [2] | Potency [3] | Potency [4] | Potency [5] | Potency [6] | Potency [7] | outcome [8] | Potency [9] | Potency [10] | Potency [11] | Potency [12] | Potency [13] | Potency [14] | Potency [15] | Potency [16] | Potency [17] | Potency [18] | Potency [19] | Potency [20] | Potency [21] | Potency [22]
